# Laboratory results taken from PubChem BioAssay (NCI).
# About 83,000 compounds went through this panel and 20% of them were active in at least one assay; those are over-represented in the sample as a whole.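 Treatment: one concentration, 48 hours, 96-well format. Scoring: percent growth, with anything below 10 considered active.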 Unmarked numbers belong to inactive results. Activity calls are given as the source filed them.
# Columns and labels:
# Experiment in all cases: NCI-60 one-dose screen, 48 h (100 = growth as untreated, 0 = no growth, -100 = all killed)
# [1] = tested on: SK-MEL-2 melanoma; settings: 10 µM unless noted
# [2] = tested on: EKVX NSCLC; settings: 10 µM
# [3] = tested on: SN12C renal; settings: 10 µM unless noted
# [4] = tested on: UO-31 renal; settings: 10 µM unless noted
# [5] = tested on: TK-10 renal; settings: 10 µM unless noted
# [6] = tested on: CAKI-1 renal; settings: 10 µM unless noted
# [7] = tested on: A498 renal; settings: 10 µM unless noted
# [8] = tested on: CCRF-CEM leukemia; settings: 10 µM
# [9] = tested on: MOLT-4 leukemia; settings: 10 µM unless noted
# [10] = tested on: ACHN renal; settings: 10 µM unless noted
SMILES,growth [1],growth [2],growth [3] [%],growth [4],growth [5],growth [6],growth [7] [%],growth [8],growth [9],growth [10]
CC(=O)Nc1nc(C)c(C(=O)NNS(=O)(=O)c2ccccc2)s1,2.86% (active),113%,105,91.8%,161%,121%,121,114%,117%,
CCCC(=O)Nc1ccccc1C(=O)O,100%,96.4%,109,91.3%,92.3%,,,104%,98.6%,108%
Oc1ccc2ccccc2c1/C=N\Nc1ccccn1,19.3%,-6.82% (active),22.4,-24.7% (active),58.3%,-26.4% (active),,8.91% (active),5.28% (active),
Cc1nc2ccccc2c(=O)n1-c1cccc(OCc2cn(-c3cccc(O)c3)nn2)c1,90.6%,103%,97.4,68.2%,100%,,,88.3%,80.8%,93.8%
N/C(=N\O)c1ccncc1,100%,98.9%,106,88%,95.8%,,,106%,114%,103%
O=C(O)c1ccc(-c2nn(-c3ccc(C(=O)O)cc3)cc2CNc2ccc(Br)cc2)cc1,94.4%,101%,111,87.7%,98.4%,,,101%,118%,102%
CN1C(=O)C(=Cc2coc3ccc(Br)cc3c2=O)C(=O)N(C)C1=O,111%,109%,90.3,77.3%,108%,,,116%,126%,96.8%
CCCCCCNC(=O)Oc1ccc(/C(=C(/C)Cc2ccc(OC)cc2)c2ccc(OCCN(C)C)cc2)cc1,111%,78.1%,60.3,38.9%,71.5%,,,48.2%,30.7%,64.2%
COc1ccc(C(=O)c2no[n+]([O-])c2C(=O)c2ccc(OC)cc2)cc1,93%,64.8%,72.5,-100% (active),5.22% (active),,116,-68.7% (active),-80.1% (active),
N=C(N)N=Nc1ccc(NN=C(N)N)cc1,105%,36.3%,89,53.6%,103%,,,96.3%,105%,88.2%
CCOc1nc(-c2ccccc2)cc2c(O)c(C(=O)N/N=C/c3ccccc3O)[nH]c(=O)c12,61.3%,97.3%,,73.5%,140%,101%,102,69.4%,17.1%,107%
Cc1ccc(S(=O)(=O)Nc2cccc(Cn3c(=O)[nH]c4ccc(Oc5ncccn5)cc4c3=O)c2)cc1,55%,86.6%,,74.2%,105%,92.9%,77.8,65.9%,64.5%,87.7%
COC(=O)C(C)[C@H]1CC[C@@H]2[C@]1(C)CC=C1[C@]23C=C[C@]2(C[C@@H](OC(C)=O)CC[C@]12C)C(C(=O)OC)C3C(=O)OC (some centres undefined),100%,86.1%,,86.7%,109%,94.7%,106,74.4%,46.7%,112%
CCC(C)C1NC(=O)C(CC(C)C)NC(=O)C(C)NC(=O)C(C(C)C)NC(=O)C(CCCCN)NC(=O)C(CC(C)C)NC(=O)C(C(C)C)NC(=O)[C@H](C)NC(=O)C(C(C)CC)NC(=O)C(CCCN=C(N)N)NC(=O)C(CCCCN)NC(=O)C(CCCN=C(N)N)NC(=O)C(CCCCN)NC(=O)C([C@H](C)CC)NC(=O)C(CCCCN)NC1=O (some centres undefined),37.3%,15.3%,,21.8%,20.2%,8.2% (active),20.8,8.98% (active),-6.28% (active),3.41% (active)
CCOP1(=O)CC(C)=C(Cl)C(P(=O)(O)O)C1 (centres undefined),109%,102%,,42.5%,117%,110%,113,-35.6% (active),89.9%,101%
O=C1C(Cl)=C(SC2=NCCN2)C(=O)c2ccccc21,66.7%,94.4%,74,48.3%,173%,,119,61.7%,68.9%,
